# Experiments:
# Test in all cases: DAPPL (digital affinity profiling via proximity ligation, sequencing); 10 mM Tris-HCl pH 7.5, 50 mM NaCl, 1 mM DTT, 4% glycerol, room temperature, 30 min; GST-TFs on glutathione beads, 16-mer random dsDNA library, 0.1% formaldehyde crosslink after washing; high values mean tight binding
# FEV = biological target: T1, FEV (Homo sapiens, UniProt Q99581 1-238); conditions: protein: recombinant; tags: N-terminal GST; dsDNA, one strand shown
# T1 sequence: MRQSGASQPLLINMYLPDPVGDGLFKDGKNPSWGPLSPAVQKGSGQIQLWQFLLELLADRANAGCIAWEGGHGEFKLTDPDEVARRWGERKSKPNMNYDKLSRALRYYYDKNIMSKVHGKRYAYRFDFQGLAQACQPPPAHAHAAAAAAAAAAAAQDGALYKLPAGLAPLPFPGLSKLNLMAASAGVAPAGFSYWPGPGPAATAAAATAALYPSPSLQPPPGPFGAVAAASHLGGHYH
# Procedure, shortened: (§1)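 Pools of DNA-barcoded human transcription factors, expressed in yeast as GST fusions on glutathione beads and combined with a tag-only sample, were incubated with 200 nmole of a 16-mer random double-stranded DNA library. Incubation took 30 min at room temperature in Tris/NaCl/DTT/glycerol buffer and was followed by washing, 0.1% formaldehyde crosslinking, proximity ligation (BsaI/T4 ligase, 1 h, 37 °C), PCR amplification and sequencing on an Illumina NextSeq500. Binding signal is the ratio of a hexamer's read frequency for a factor to its frequency for the tag-only sample.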
# ETV5 = ETV5 (Homo sapiens, UniProt P41161 1-510); conditions: protein: recombinant; tags: N-terminal GST; dsDNA, one strand shown
# ETV5, sequence (P41161 whole entry): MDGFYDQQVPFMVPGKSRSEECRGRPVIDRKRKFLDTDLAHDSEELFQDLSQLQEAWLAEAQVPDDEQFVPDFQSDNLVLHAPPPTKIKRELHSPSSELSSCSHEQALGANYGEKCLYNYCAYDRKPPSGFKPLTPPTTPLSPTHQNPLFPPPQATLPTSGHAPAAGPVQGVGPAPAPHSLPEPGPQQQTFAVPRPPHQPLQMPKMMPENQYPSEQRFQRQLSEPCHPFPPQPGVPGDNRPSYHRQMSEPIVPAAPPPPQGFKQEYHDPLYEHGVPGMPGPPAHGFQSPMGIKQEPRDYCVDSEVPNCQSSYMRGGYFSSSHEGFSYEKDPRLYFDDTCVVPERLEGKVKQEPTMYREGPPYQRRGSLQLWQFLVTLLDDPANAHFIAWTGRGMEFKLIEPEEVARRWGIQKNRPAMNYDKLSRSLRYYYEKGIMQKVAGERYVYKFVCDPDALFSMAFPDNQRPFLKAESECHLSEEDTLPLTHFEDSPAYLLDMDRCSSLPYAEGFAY
# Procedure, shortened: as §1
# HSF1 = HSF1 (Homo sapiens, UniProt Q00613 1-529); conditions: protein: recombinant; tags: N-terminal GST; chain copies: 3; dsDNA, one strand shown
# HSF1, sequence (Q00613 whole entry): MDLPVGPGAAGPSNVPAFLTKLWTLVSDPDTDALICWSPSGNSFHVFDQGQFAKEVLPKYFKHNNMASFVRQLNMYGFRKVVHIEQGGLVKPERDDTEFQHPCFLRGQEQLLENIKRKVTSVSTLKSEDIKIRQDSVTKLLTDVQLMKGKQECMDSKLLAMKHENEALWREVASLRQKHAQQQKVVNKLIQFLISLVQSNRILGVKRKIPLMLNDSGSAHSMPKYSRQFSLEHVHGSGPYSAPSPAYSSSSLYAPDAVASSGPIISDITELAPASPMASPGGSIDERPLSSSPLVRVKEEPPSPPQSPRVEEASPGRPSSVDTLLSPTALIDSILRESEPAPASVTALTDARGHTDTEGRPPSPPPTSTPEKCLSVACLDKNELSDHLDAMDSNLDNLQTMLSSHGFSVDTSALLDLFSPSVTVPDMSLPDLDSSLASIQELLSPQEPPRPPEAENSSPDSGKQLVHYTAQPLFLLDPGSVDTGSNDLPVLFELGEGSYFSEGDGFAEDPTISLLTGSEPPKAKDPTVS
# Procedure, shortened: as §1
# SPIC = biological target: T2, SPIC (Homo sapiens, UniProt Q8N5J4 1-248); conditions: protein: recombinant; tags: N-terminal GST; dsDNA, one strand shown
# T2 sequence: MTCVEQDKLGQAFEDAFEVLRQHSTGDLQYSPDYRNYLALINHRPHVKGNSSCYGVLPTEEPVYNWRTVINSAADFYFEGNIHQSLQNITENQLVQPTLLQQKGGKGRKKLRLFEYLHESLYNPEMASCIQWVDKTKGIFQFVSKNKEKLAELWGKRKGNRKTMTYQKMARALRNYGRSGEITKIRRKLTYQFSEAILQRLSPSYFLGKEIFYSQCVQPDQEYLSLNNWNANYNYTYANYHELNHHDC
# Procedure, shortened: as §1
# ELF4 = ELF4 (Homo sapiens, UniProt Q99607 1-663); conditions: protein: recombinant; tags: N-terminal GST; dsDNA, one strand shown
# ELF4, sequence (Q99607 whole entry): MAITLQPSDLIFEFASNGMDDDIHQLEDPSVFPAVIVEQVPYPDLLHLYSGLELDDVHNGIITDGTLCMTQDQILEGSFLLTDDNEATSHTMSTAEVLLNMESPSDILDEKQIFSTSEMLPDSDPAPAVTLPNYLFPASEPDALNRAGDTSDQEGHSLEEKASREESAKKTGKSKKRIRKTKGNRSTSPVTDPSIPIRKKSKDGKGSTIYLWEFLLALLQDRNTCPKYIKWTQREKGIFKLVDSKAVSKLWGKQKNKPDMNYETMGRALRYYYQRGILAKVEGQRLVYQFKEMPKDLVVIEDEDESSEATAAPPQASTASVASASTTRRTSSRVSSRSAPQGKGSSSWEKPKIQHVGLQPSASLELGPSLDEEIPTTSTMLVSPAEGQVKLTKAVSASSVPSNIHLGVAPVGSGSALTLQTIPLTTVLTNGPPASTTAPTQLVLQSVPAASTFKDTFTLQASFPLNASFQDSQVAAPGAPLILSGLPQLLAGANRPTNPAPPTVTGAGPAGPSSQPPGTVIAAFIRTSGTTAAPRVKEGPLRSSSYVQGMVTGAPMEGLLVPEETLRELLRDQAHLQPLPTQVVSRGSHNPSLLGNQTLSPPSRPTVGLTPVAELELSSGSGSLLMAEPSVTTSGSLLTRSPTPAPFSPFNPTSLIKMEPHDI
# Procedure, shortened: as §1
# ELK4 = biological target: T3, ELK4 (Homo sapiens, UniProt P28324-2 1-405); conditions: protein: recombinant; tags: N-terminal GST; dsDNA, one strand shown
# T3 sequence: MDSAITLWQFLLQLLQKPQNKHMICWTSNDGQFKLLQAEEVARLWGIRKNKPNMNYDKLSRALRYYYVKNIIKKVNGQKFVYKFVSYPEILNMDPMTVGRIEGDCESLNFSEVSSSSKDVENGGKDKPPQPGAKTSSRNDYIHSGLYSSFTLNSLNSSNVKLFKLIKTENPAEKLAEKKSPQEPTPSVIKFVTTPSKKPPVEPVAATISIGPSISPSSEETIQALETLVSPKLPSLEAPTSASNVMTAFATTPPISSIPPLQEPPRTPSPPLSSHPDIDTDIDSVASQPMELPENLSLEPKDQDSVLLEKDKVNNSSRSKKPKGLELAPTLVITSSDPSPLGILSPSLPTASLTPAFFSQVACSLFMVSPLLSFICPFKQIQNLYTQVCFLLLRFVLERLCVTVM
# Procedure, shortened: as §1
# ETV2 = biological target: T4, ETV2 (Homo sapiens, UniProt O00321 1-342); conditions: protein: recombinant; tags: N-terminal GST; dsDNA, one strand shown
# T4 sequence: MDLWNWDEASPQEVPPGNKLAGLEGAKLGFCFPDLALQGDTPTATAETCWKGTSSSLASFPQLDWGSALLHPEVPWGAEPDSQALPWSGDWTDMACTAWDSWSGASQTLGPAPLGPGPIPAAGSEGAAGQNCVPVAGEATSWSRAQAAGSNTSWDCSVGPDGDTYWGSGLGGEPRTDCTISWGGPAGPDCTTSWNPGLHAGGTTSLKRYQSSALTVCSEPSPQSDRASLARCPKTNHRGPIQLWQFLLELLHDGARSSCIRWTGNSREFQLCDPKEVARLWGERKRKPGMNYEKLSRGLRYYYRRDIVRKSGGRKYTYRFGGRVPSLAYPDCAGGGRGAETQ
# Procedure, shortened: as §1
# ELF3 = biological target: T5, ELF3 (Homo sapiens, UniProt P78545 1-371); conditions: protein: recombinant; tags: N-terminal GST; dsDNA, one strand shown
# T5 sequence: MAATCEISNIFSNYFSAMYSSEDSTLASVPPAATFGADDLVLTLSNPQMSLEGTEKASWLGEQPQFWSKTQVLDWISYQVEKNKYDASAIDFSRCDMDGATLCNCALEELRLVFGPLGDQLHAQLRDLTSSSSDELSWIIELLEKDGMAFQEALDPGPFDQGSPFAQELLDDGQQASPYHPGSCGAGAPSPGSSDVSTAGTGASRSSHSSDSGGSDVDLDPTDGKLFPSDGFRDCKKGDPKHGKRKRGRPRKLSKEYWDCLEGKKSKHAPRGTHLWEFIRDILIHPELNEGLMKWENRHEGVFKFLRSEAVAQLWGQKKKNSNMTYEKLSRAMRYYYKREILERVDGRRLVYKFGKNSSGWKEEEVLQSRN
# Procedure, shortened: as §1
# CRX = CRX (Homo sapiens, UniProt O43186 1-299); conditions: protein: recombinant; tags: N-terminal GST; dsDNA, one strand shown
# CRX, sequence (O43186 whole entry): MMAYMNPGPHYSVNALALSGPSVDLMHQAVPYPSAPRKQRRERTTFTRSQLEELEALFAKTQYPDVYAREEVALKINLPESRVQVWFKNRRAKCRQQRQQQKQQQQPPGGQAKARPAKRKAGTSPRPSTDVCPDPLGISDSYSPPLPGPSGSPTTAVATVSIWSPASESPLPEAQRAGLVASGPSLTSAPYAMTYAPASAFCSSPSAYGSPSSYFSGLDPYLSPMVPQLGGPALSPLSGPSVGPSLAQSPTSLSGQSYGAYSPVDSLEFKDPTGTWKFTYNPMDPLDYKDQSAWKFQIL
# Procedure, shortened: as §1
# ETV1 = ETV1 (Homo sapiens, UniProt P50549 1-477); conditions: protein: recombinant; tags: N-terminal GST; dsDNA, one strand shown
# ETV1, sequence (P50549 whole entry): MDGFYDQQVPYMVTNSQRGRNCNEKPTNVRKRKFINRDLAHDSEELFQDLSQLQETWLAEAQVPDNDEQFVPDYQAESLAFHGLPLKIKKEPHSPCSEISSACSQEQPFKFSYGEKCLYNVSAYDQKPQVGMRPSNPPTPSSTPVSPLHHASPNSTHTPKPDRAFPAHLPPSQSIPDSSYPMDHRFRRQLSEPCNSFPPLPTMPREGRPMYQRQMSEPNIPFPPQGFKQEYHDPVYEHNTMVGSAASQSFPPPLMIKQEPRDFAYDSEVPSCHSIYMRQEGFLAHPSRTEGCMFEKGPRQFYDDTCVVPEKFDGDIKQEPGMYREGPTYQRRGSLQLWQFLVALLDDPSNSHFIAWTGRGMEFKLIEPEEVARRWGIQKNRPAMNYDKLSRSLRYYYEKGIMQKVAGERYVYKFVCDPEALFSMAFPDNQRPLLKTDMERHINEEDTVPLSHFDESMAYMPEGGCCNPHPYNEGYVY
# Procedure, shortened: as §1
sequence,measurement,setting,value
TGCATT,binding signal,FEV,"1.38 fold enrichment (6-mer frequency, TF over GST control)"
same,binding signal,ETV5,"1.3 fold enrichment (6-mer frequency, TF over GST control)"
same,binding signal,HSF1,"1.24 fold enrichment (6-mer frequency, TF over GST control)"
same,binding signal,SPIC,"1.44 fold enrichment (6-mer frequency, TF over GST control)"
same,binding signal,ELF4,"1.36 fold enrichment (6-mer frequency, TF over GST control)"
same,binding signal,ELK4,"1.38 fold enrichment (6-mer frequency, TF over GST control)"
same,binding signal,ETV2,"1.39 fold enrichment (6-mer frequency, TF over GST control)"
same,binding signal,ELF3,"1.49 fold enrichment (6-mer frequency, TF over GST control)"
same,binding signal,CRX,"1.32 fold enrichment (6-mer frequency, TF over GST control)"
same,binding signal,ETV1,"1.32 fold enrichment (6-mer frequency, TF over GST control)"
